Assay outcomes: PubChem, National Center for Advancing Translational Sciences (NCATS)
The full list was thinned out, with hits kept by preference.
TbPYK inhibitor – T. brucei pyruvate kinase inhibition | TbPYK enzyme, Kinase-Glo Plus ATP luminescence, 45 min | Potency, µM (highest dose often 76.8 µM), for inactives: top-dose activity, negative = inhibition, usual class: inhibitors | actives 0.12% (n = 410,000); note: potency is the fitted concentration of half-maximal effect; % is set by controls: 0 for no effect and ±100 for the full control effect; nearly all actives have a fitted effect of over 50% in size
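Quantitative HTS: titrated library compounds versus trypanosomal pyruvate kinase in TEA buffer (pH 7.2) containing KCl, MgCl2, BSA and Tween-20. Reactions were initiated with ADP, 130 uM final. Kinase-Glo Plus luminescence was read after 45 min at RT.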
Sm TGR block – blocks Schistosoma mansoni thioredoxin glutathione reductase | Q962Y6 | purified TGR, DTNB reduction, TNB absorbance 405 nm | Potency, µM (titrated, usually from 114 µM), without a hit: top-dose activity change, negative = inhibition, hits mostly inhibitors | actives 3% (n = 360,000) | AID 485364; note: potency is the fitted concentration of half-maximal effect; % is set by controls: 0 for no effect and ±100 for the full control effect; nearly all actives have a fitted effect of over 60% in size
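TGR 20 nM + NADPH 100 uM (dispensed conc.), cpd preinc 15 min RT; start with NADPH (500 uM addition) then DTNB (15 mM addition). Kinetic TNB absorbance, 405 nm filter. Four-parameter Hill fit across titration.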
Giardia FBPA inh – Giardia lamblia aldolase inhibition | purified Giardia FBPA | AID 2451 | Potency, µM (titrated, usually from 59.6 µM), inactives show top-dose activity, negative = inhibition, actives largely listed as inhibitors | actives 0.71% (n = 290,000); note: potency is the fitted concentration of half-maximal effect; % is set by controls: 0 for no effect and ±100 for the full control effect; nearly all actives have a fitted effect of over 55% in size
Target sequence (A8B2U2 whole entry, looked up): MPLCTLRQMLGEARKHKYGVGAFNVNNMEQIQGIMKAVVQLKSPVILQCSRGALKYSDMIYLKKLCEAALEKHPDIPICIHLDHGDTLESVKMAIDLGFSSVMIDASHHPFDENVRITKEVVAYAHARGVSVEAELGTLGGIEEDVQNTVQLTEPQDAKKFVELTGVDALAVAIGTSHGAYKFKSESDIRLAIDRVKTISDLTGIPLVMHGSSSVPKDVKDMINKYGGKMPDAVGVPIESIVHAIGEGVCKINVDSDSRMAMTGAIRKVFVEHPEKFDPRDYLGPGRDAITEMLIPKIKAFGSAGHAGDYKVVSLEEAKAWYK
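Giardia FBPA (40 nM reagent) was preincubated 10 min at RT with compound (up to 57.5 uM final), then substrate plus GAPDH/TPI/NAD/arsenate coupling system with diaphorase/resazurin was added; resorufin fluorescence (525/598 nm) was read after 20 min.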
Shiga toxin inh – inhibitors of Shiga toxin in Vero cells. Vero cells, Shiga toxin protein synthesis inhibition reporter. inhibition, % at 38.7 µM. actives 9.2% (n = 290,000); in the data active = inhibition mostly above about 28%, no sharp cut-off; inactive = mostly below about 43%; note: 0% is about no effect
CHX counter – affects cycloheximide protein synthesis inhibition readout, counter-screen | actives 12% (n = 300,000) | cell reporter, cycloheximide protein synthesis inhibition counterscreen | max response, %; in the data active = max response mostly above about 13%, no sharp cut-off; inactive = mostly below about 14%; note: read at 38.3 µM for the half of the compounds with a filed dose; 0% is about no effect
LmPK inh – inhibitors of Leishmania mexicana pyruvate kinase | Q27686 | purified LmPK, Kinase-Glo ATP luminescence, 1 h | Potency, µM (doses to about 57.5 µM), without a hit: top-dose activity change, negative = inhibition, hits mostly inhibitors | actives 0.37% (n = 290,000) | AID 1721; note: potency is the fitted concentration of half-maximal effect; % is set by controls: 0 for no effect and ±100 for the full control effect
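Purified LmPK (0.1 nM) with 0.5 mM PEP and 0.1 mM ADP in imidazole buffer pH 7.2 with MgCl2/KCl, 1 h at room temperature. ATP formed was read by luciferase luminescence and normalized to no-enzyme and uninhibited controls.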
* marks the source's active call; other numbers are inactive results; ? = inconclusive; nt = no result shown. Unless noted, calls come from the whole dose curve; as a rule, active = well fitted curve in the direction sought with a large enough effect; inconclusive = small, poorly fitted or top-dose-only effect, or another doubt; inactive = no such curve, though single readings can be large; an effect the other way counts as inactive or inconclusive.

SMILES	TbPYK inhibitor	Sm TGR block	Giardia FBPA inh	Shiga toxin inh	CHX counter	LmPK inh
O=C(CN1CCCC1)Nc1ccc(NC(=O)Nc2ccccc2Cl)cc1	-4%	-21%	1%	50	25*	0%
Cc1ccc(-c2nc3ccc(Br)cn3c2CC(C)(C)C)cc1	3%	nt	nt	nt	nt	nt
CCn1nc(C)c(CNC(=O)c2cc(COc3ccc(C)nc3)on2)c1C	-4%	-1%	-5%	-3	-1	-1%
O=c1n(Cc2ccc(Cl)cc2)nc2n1-c1ccccc1OC2	-5%	3%	nt	nt	nt	nt
COc1ccc(-c2cc(C(=O)N3CCCC3)no2)cc1OC	4%	-1%	-2%	86*	20*	0%
FC(F)(F)c1ccc(Nc2nnnc3ccccc23)cc1	-5%	-2%	-10%	36	21*	-17%
CCN1C(=O)[C@H]2[C@@H](c3ccc(-c4ccc(F)cc4)c(OC)c3)N[C@@](C)(C(=O)OC)[C@H]2C1=O	-7%	16µM*	nt	nt	nt	nt
C/C(=N/NC(=O)c1ccncc1)c1ccccc1	2%	0%	-6%	nt	9	-1%
FC(F)(F)c1cccc(NC(=S)NNC(=S)Nc2cccc(C(F)(F)F)c2)c1	nt	14%	5%	22	10	12%
COc1ccc2c(Cl)c(C(=O)N/N=C3\CCCC(=O)C3)sc2c1	2%	-19%	-11%	47*	14	2%
Oc1oc(-c2ccc(Br)cc2)nc1/C=N/c1ccccn1	-2%	-6%	-4%	120*	54*	-2%
COc1ccc(CSc2nnnn2-c2ccccc2)cc1	1%	7%	-4%	9	9	4%
Nc1cc(N)nc(SCC(=O)Nc2ccc3c(c2)OCCCO3)n1	-4%	13%	1%	41	23*	1%
N#C/C(=N\Nc1ccccc1)C(=N)N1CCCCC1	-9%	1%	-5%	61*	28*	-1%
CCOc1ccc(CCNCc2c(C(=O)O)n(Cc3ccc(C)cc3)c3cc(OC)ccc23)cc1	0%	-6%	nt	nt	nt	nt
CC(N=Cc1c(O)n(C2CC2)c(=S)[nH]c1=O)c1ccccc1 (configuration not stated)	-1%	9%	-11%	-5	-2	-7%
CN(C)S(=O)(=O)c1ccc(C(=O)Nc2ccccn2)cc1	-5%	0%	14%	57	22*	-5%
C/C(=N\Nc1nc(C)cc(-c2ccccc2)n1)c1ccc(O)cc1	5%	7%	17%	26*	21*	4%
COc1cc(/C=C2\SC(=S)N(Nc3ncc(C(F)(F)F)cc3Cl)C2=O)ccc1O	-26%	-6%	-17%	29	14*	-3%
Cc1ccccc1S(=O)(=O)Cc1ccc(C(=O)N(C)C2CCCCC2)o1	-14%	25µM*	nt	9	6	-2%
O=C(/C=C/c1ccc2c(c1)OCO2)Nc1nc2ccc(F)cc2s1	-5%	5%	7%	63*	22*	-5%
Cc1ccc(-c2cc(C(=O)N(Cc3ccc(C(C)(C)C)cc3)Cc3ccco3)no2)cc1	-10%	-2%	nt	nt	nt	nt
Cc1nc(CSc2ccc(Cl)cc2)cs1	-3%	-6%	4%	111*	36*	5%
COc1ccccc1CN1CC[C@@]2(CCCN(C(C)=O)C2)C1	-6%	nt	-18%	nt	nt	nt
Cc1ccc(-c2nc(N3CCN(C)CC3)c3ccccc3n2)cc1	-4%	-1%	-2%	11	12*	0%
SMILES	TbPYK inhibitor	Sm TGR block	Giardia FBPA inh	Shiga toxin inh	CHX counter	LmPK inh
Cc1cc(-c2ccccc2)nc(-c2ccccc2)c1C	8%	6%	-26%	31	26*	7.1µM*
Nc1cc(C(=O)O)ccc1Nc1ccccc1	2%	-13%	-20%	14	8	-9%
CCOC(=O)C1=C(CC)OC(N)=C(C#N)C1c1ccc(NC(C)=O)cc1 (configuration not stated)	-11%	11µM*	-28%	17	-1	-1%
CC(=O)OCC(=O)[C@@]1(O)CCC2C3CCC4=CC(=O)CC[C@]4(C)C3C(O)C[C@]21C (some centres not stated)	nt	nt	0%	nt	nt	nt
O=C(CCSCc1cnn(-c2ccccc2)c1-n1cccc1)NCc1ccc(Cl)cc1	-5%	-14%	nt	nt	nt	nt
COc1ccc(NC(=O)/C(Cl)=C(/Cl)S(=O)(=O)Cc2ccccc2)cn1	-4%	10µM*	-1%	101*	46*	-2%
